Structures are written as SMILES. This is part of a sample that, as a whole, favours compounds with a hit. Of some 83,000 tested, about 20% had one in any assay.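 Testing used 96-well plates and a 48-hour single-concentration exposure. Example: -40 means 40% of the starting cells died.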 Unmarked numbers belong to inactive results. Activity calls are given as the source filed them. How the source made its calls: active means growth percent below 10; inactive means the rest.

Experiment in all cases: NCI-60 one-dose screen, 48 h (100 = growth as untreated, 0 = no growth, -100 = all killed)
Holding throughout (settings): 10 µM unless noted

The subject of experiment [1] is HCT-15 colon.
Experiment [2] deals with HT29 colon.
The test system of experiment [3] is SNB-75 CNS.
Experiment [4] relates to SNB-19 CNS.
Experiment [5] concerns U251 CNS.
In experiment [6] the test system is PC-3 prostate.
Experiment [7] deals with SK-MEL-5 melanoma.
Experiment [8] concerns UACC-62 melanoma.
The subject of experiment [9] is LOX IMVI melanoma.
In experiment [10] the test system is SK-MEL-28 melanoma.
For experiment [11], the system named is SK-MEL-2 melanoma.
Experiment [12] concerns EKVX NSCLC.
Experiment [13] concerns SN12C renal.
In experiment [14] the test system is UO-31 renal.
In experiment [15] the test system is TK-10 renal.
Experiment [16] has as its system CAKI-1 renal.
Experiment [17] has as its system A498 renal.
In experiment [18] the test system is CCRF-CEM leukemia.
Experiment [19] has as its system MOLT-4 leukemia.

For `CCN(CC)S(=O)(=O)c1cccc([N+](=O)[O-])c1`, the growth in experiment [1] was 107%; in experiment [2], 88.4%; in [3], 79.9%; in experiment [4] it was 103%; in experiment [5], 88.9%; in experiment [6] it was 75.4%. Also, the growth was 97.9% in experiment [7]; 102% in experiment [8]; 97.6% in experiment [9]; 108% in experiment [10]; 93% in experiment [11]; 98.7% in experiment [12]. Besides, the growth in [13] is 100%; in experiment [14], 82.6%; in experiment [15] it was 90%; in [16], 91.3%; in [17], 73.2%; in experiment [18] it was 102%. Moreover, the growth in experiment [19] was 105%.

As for `COc1cc(NCCCN(CC(C)C)CC(C)C)c2ncccc2c1`, the growth was 72.9% in experiment [1]; 82.7% in experiment [2]; 95.4% in experiment [3]; 99.9% in [4]; 96.1% in experiment [5]; 70.4% in [6]. Moreover, the growth in experiment [7] is 97%; in experiment [8] it was 89%; in [9] it was 85.3%; in experiment [10], 97%; in [11], 91.8%; in experiment [12] it was 84.5%. Besides, the growth is 88.2% in experiment [13]; 81.4% in experiment [14]; 102% in [15]; 92.4% in experiment [16]; 79.2% in experiment [17]; 87.5% in experiment [18]. Moreover, the growth in experiment [19] is 103%.

Regarding `COc1cc(/C=N/NC(=O)c2ccccc2Nc2cccc(C(F)(F)F)c2)ccc1O`, the growth in experiment [1] is 86.1%; in experiment [2], 113%; in experiment [3], 107%; in experiment [4], 84.2%; in [5], 87.8%; in experiment [6], 80.9%. The growth in [7] was 58.8%; in experiment [8], 78.7%; in experiment [9] it was 76.3%; in [10], 104%; in experiment [11], 136%; in [12], 79.5%. Also, the growth in [13] is 96.5%; in experiment [14], 74.8%; in experiment [15], 126%; in [16] it was 116%; in experiment [17], 76.9%; in experiment [18] it was -41.6% (active). The growth in [19] is -76.2% (active).

Consider `COc1ccc(C(=O)/C=C/c2c(OC)cc(OC)cc2OC)c(OC)c1`, for which the growth in experiment [1] was 5.27% (active); in experiment [2], 1.7% (active); in [3], 8.7% (active); in experiment [4], 33.6%; in experiment [5], 15.5%; in experiment [6] it was 6.39% (active). For the same compound, the growth in experiment [7] is -5.47% (active); in experiment [8] it was 11.9%; in [9], 27.3%; in experiment [10], 56.8%; in experiment [11], -9.11% (active); in experiment [12] it was 59.1%. The growth is 28.8% in experiment [13]; 31.8% in [14]; 44.3% in experiment [15]; -1.02% (active) in [16]; 13.8% in [17]; 9.01% (active) in experiment [18]. For the same compound, the growth in experiment [19] is 33.6%.

With `C=C1C(=O)O[C@H]2[C@H]1CC/C(COC(=O)CCCc1c[nH]c3ccccc13)=C\CC[C@@]1(C)O[C@@H]21`, the growth in experiment [1] was 7.56% (active); in experiment [2], 21.7%; in [3], 76.4%; in [4], 71.2%; in [5], 56.4%; in experiment [6], 50.7%. In addition, the growth in [7] is 71.5%; in [8] it was 70.1%; in experiment [9], -3.89% (active); in [10], 92.6%; in [11], 88.4%; in experiment [12] it was 74.3%. In addition, the growth was 54.8% in experiment [13]; 58.5% in experiment [14]; 94.7% in experiment [15]; 103% in [17]; 1.43% (active) in [18]; 3.73% (active) in experiment [19].

With `O=S(=O)(O)c1cc(O)c2c(N=Nc3ccc(Nc4ccccc4)c4c(S(=O)(=O)O)cccc34)cc(S(=O)(=O)O)cc2c1`, the growth in experiment [1] was 99.1%; in [2] it was 107%; in experiment [3] it was 96.2%; in experiment [4], 103%; in experiment [5] it was 102%; in experiment [6], 95%. The growth in experiment [7] is 109%; in [8], 105%; in experiment [9], 96.5%; in experiment [10] it was 111%; in experiment [11] it was 99.7%; in experiment [12], 103%. Moreover, the growth in experiment [13] is 99.2%; in experiment [14], 74.3%; in [15], 106%; in experiment [16] it was 99.4%; in [19], 110%.

As for `Clc1ccc2c(c1)c(-c1ccccc1)nc1nncn12`, the growth in experiment [1] is 108%; in [2], 104%; in experiment [3] it was 98.3%; in experiment [4] it was 109%; in [5], 105%; in experiment [6], 111%. Further, the growth in experiment [7] was 105%; in experiment [8] it was 113%; in [9], 102%; in experiment [10], 121%; in experiment [11], 102%; in [12], 109%. Besides, the growth in experiment [13] is 104%; in [14], 90.8%; in experiment [15], 114%; in experiment [16], 105%; in experiment [18], 101%; in [19], 96.7%.

In the case of `COc1ccc(-c2ncc(-c3ccccc3)[nH]2)cc1OC`, the growth in experiment [1] is 104%; in experiment [2], 113%; in experiment [3] it was 108%; in [4], 104%; in experiment [5], 113%; in experiment [6], 112%. Further, the growth in experiment [7] was 106%; in experiment [8], 95.3%; in experiment [9] it was 116%; in experiment [10] it was 105%; in experiment [11], 118%; in [12], 106%. For the same compound, the growth in experiment [13] was 100%; in [14], 109%; in [15] it was 256%; in experiment [16] it was 108%; in experiment [17], 89.2%; in experiment [18] it was 18%. Moreover, the growth in experiment [19] was -81.9% (active).

For the origin of these results see PubChem BioAssay (NCI).
